Vif-APOBEC3F blk – blocks the Vif interaction with APOBEC3F | HeLa A3F-eYFP + Vif (tagged APOBEC3F with the HIV-1 protein that degrades it), YFP fluorescence increase | Potency, µM (top dose mostly 46.1 µM) | 0.2% of 390,000 active | AID 602313; also: nearly all actives have a fitted effect of over 65% in size
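HeLa cells stably expressing Vif plus C-terminally eYFP-tagged A3F were seeded, incubated overnight at 37 deg C, dosed with compound, incubated overnight again at 37 deg C. Yellow fluorescence (Ex 488/Em 500-530) reported blocked Vif-mediated A3F-eYFP degradation.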
TRPML1 ag – human mucolipin-1 channel agonism; activation, % (no concentration beside the values); 0.12% of 410,000 active; TRPML1-expressing cells, Ca2+ dye fluorescence, FDSS; in the data active = activation above about 50%; inconclusive = mostly about 30% to 49%
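Cells: TRPML1-DL, 1X Tet inducer, ~16 h at 37 degrees C/5% CO2. Dye: ABD Ca8 no-wash + quencher, 45-90 min RT. Read: 10 s baseline, compound add, 110 s agonist phase; 54-4 EC80 (4uM final), 110 s antagonist phase.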
Vif-APOBEC3G blk – inhibitors of Vif-APOBEC3G interaction | Q9HC16 | AID 602310 | Potency, µM (titrated, usually from 46.1 µM), most hits filed as inhibitors | HeLa A3G-eYFP + Vif (tagged APOBEC3G with the HIV-1 protein that degrades it), YFP fluorescence, overnight | 0.076% of 410,000 active; also: nearly all actives have a fitted effect of over 60% in size
Target sequence (Q9HC16 whole entry, looked up): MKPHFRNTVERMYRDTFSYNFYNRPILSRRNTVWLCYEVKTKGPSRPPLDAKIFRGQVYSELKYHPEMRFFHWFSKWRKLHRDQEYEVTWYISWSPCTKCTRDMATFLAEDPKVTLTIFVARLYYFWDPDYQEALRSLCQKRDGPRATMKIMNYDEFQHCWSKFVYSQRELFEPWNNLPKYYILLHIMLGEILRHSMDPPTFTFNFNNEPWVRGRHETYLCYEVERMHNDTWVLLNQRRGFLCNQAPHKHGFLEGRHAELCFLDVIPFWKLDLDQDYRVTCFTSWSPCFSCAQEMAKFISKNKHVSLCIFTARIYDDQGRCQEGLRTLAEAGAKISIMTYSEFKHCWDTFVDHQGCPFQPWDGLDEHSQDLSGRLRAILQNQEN
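HeLa cells stably expressing Vif and C-terminally eYFP-tagged A3G, seeded overnight at 37 deg C, then exposed to compound by pintool overnight at 37 deg C. Rise in yellow fluorescence (Ex 488/Em 500-530, Acumen) marks blocked Vif-driven A3G degradation.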
TRPML1 inh – inhibitors of human TRPML1 channel; Q9GZU1; TRPML1-inducible cells, Ca2+ dye fluorescence, FDSS; stronger effect = lower value; inhibition of EC80 agonist-evoked calcium signal; activity change, negative = inhibition, % (concentration not given with the values); 0.02% of 390,000 active; AID 624415; in the data active = activity change below about -50%; inconclusive = between about -30% and that limit;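 also: stimulus is agonist 54-4 at its EC80 concentration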
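Tet-induced TRPML1-DL cells loaded with Ca8 no-wash calcium dye were read kinetically on FDSS. Compound addition was followed by EC80 agonist 54-4 (4 uM final); inhibition was read over 110 s.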
PINK1 expr mod – changes PINK1 expression | Potency, µM (series often up to 76.6 µM), hits mostly activators | PINK1 immunofluorescence, high-content cytometry, 24 h | 0.2% of 410,000 active; active = well fitted activation curve with a large enough effect; inconclusive = small, poorly fitted or top-dose-only effect; cell line not stated here; also: nearly all actives have a fitted effect of over 65% in size
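Measures PINK1 amount and localization on or inside mitochondria by immunofluorescence. Stable cells get compounds at 5 concentrations for 24 hours before fixation and staining; CCCP controls included.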
Of the large screens only hits and unclear results are named; the others gave an inactive call. Rows were chosen to be rich in hits. Some 0.52% of all compounds tested hit in one or more screens of this group. Unless noted, calls follow the shape of the dose curve; as a rule, active = well fitted curve in the direction sought with a large enough effect; inconclusive = small, poorly fitted or top-dose-only effect, or another doubt; inactive = no such curve, though single readings can be large; an effect the other way counts as inactive or inconclusive.

CN(Cc1ccccc1)C(=O)C1CCN(S(=O)(=O)Cc2ccccc2)CC1	none
CCOC(=O)Cc1csc(NC(=O)c2sc3nc4c(C)cc(C)cc4cc3c2N)n1	Vif-APOBEC3F blk 25.1µM, Vif-APOBEC3G blk inconclusive
COc1cccc(CC(=O)OCC(=O)NNC(=O)c2ccc(Br)cc2)c1	none
O=C(NC1CCCCC1)c1cccc2c1C(=O)c1ccc(N3CCCC3)cc1S2(=O)=O	none
N#CCCN(C(=S)Nc1ccc(S(=O)(=O)N2CCOCC2)cc1)c1ccccc1F	Vif-APOBEC3F blk inconclusive
C=CCc1c(C)nc(-c2ccccc2)nc1Nc1ccccc1O	Vif-APOBEC3F blk 22.4µM, Vif-APOBEC3G blk inconclusive, PINK1 expr mod inconclusive
C#CCN(Cc1nc(N2CCOCC2)c2ccc(Cl)cc2n1)Cc1ccco1	none (no result: Vif-APOBEC3F blk, TRPML1 ag, Vif-APOBEC3G blk, TRPML1 inh)
COc1cc(C(=O)Nc2nccs2)ccc1OCc1c(C)noc1C	PINK1 expr mod 11.2µM
Cc1ccc(C(C)C)c2oc(=O)cc(-c3ccc(-c4ccc(C(F)(F)F)cc4)cc3)c12	none
O=C(Nc1c(Cl)cccc1Cl)c1cc(=O)n(Cc2ccccc2)c(=O)[nH]1	PINK1 expr mod 10µM
OC[C@H](S)CS	none (no result: Vif-APOBEC3F blk, TRPML1 inh)
CC(=O)Nc1sc(/C(C#N)=C/c2ccc(Cl)c(Cl)c2)nc1-c1ccc(C)cc1	Vif-APOBEC3F blk inconclusive, TRPML1 ag 75.2, Vif-APOBEC3G blk inconclusive, TRPML1 inh inconclusive
COc1ccc(-c2ccc3c(c2)S(=O)(=O)c2cccc(C(=O)NCCOc4ccccc4)c2C3=O)cc1OC	Vif-APOBEC3F blk inconclusive, Vif-APOBEC3G blk 11µM, PINK1 expr mod 35µM
CN(C)c1ccc(/C=C/C(=O)c2cccnc2)cc1	Vif-APOBEC3F blk inconclusive, TRPML1 ag 114.5
COc1ccc(-n2c(O)c(/C=N/NS(=O)(=O)c3cc(C)ccc3C)c3ccccc3c2=O)cc1OC	Vif-APOBEC3F blk inconclusive, TRPML1 ag inconclusive
O=C(Nc1cccc(Cl)c1)Nc1cc(S(=O)(=O)N2CCCCC2)ccc1Cl	PINK1 expr mod 14µM
CCOc1cc(/C=C2/SC(=S)N(CC3CCCO3)C2=O)ccc1O (centres undefined)	Vif-APOBEC3F blk 22µM
CCCCn1c(=O)[nH]c2nc3cc(NC(C)=O)ccc3nc2c1=O	none
CCOC(=O)c1c(NC(=O)c2cc(=O)c3c(C)cc(C)cc3o2)sc2c1CCC2	PINK1 expr mod 32µM
CCOC(=O)N1CCc2c(sc3c2C(=O)NC(c2ccc(N(C)C)cc2)N3)C1 (centres undefined)	Vif-APOBEC3F blk 11.2µM, Vif-APOBEC3G blk inconclusive
COc1cc(/C=C(\CC(=O)O)c2nc3ccccc3s2)ccc1OCC(=O)Nc1ccccc1F	none
N#CC(c1ccccc1)(c1ncc(C(F)(F)F)cc1Cl)N1CCOCC1 (centres undefined)	none
CCN(CC)CCN(C(=O)c1ccc2c(c1)CCCC2)c1nc2ccc(C)cc2s1	Vif-APOBEC3F blk inconclusive, PINK1 expr mod 28µM
COc1ccc(/C=C/C=C2\NC(=S)NC2=O)cc1	Vif-APOBEC3F blk 13µM, Vif-APOBEC3G blk inconclusive, PINK1 expr mod inconclusive
Cc1ccc(C)c(NC(=O)CSc2c3c(nc4ccc(Cl)cc24)CCCC3)c1	Vif-APOBEC3F blk inconclusive, Vif-APOBEC3G blk inconclusive
CC(C)Cc1nn2c(=O)cc(COC(=O)c3ccc(NC(=O)c4cccs4)cc3)nc2s1	TRPML1 inh -68
CC1(C)CSC(=NCc2ccccc2)N1C(=O)c1cccc([N+](=O)[O-])c1	TRPML1 ag 94.5
CC(C)(C)Cc1c(-c2ccc(Cl)cc2)nc2ccc(Br)cn12	Vif-APOBEC3F blk inconclusive, PINK1 expr mod 31.6µM
COc1ccccc1NC(=O)c1oc2ccccc2c1NC(=O)c1cccc(OC)c1OC	Vif-APOBEC3G blk 5.6µM
COc1ccccc1CC(=O)Nc1ccc([N+](=O)[O-])cc1O	PINK1 expr mod 40µM
O=C(Nc1ccc(Oc2ccc(NC(=O)Nc3ccc([N+](=O)[O-])cc3)cc2)cc1)Nc1ccc([N+](=O)[O-])cc1	PINK1 expr mod 28.2µM
C/C(=N\NC(=O)Cc1ccccc1)c1ccc(Br)s1	none
COc1ccc(CCN2C(=NC(=O)C(C)C)SC3CS(=O)(=O)CC32)cc1OC (centres undefined)	none
Cc1ccc(NC(=O)c2ccccc2NS(=O)(=O)c2ccc(Cl)s2)cc1S(=O)(=O)N1CCOCC1	PINK1 expr mod 39.8µM
O=[N+]([O-])c1ccc(C2=NN(c3ccccc3)C(c3ccco3)C2)cc1 (centres undefined)	TRPML1 ag 55, Vif-APOBEC3G blk inconclusive, PINK1 expr mod inconclusive
COc1ccccc1N1CCN(C(=O)c2ccc(Nc3nc4ccccc4n4nnnc34)cc2)CC1	Vif-APOBEC3F blk inconclusive
CCC(CC)=NNc1cccc([N+](=O)[O-])c1	none
CCS(=O)(=O)c1ccc(N=Nc2ccc(O)c3ncccc23)c(OC)c1	PINK1 expr mod 14µM
Cc1cc2oc3ccc(NCCCN4CCOCC4)cc3c(=O)c2cc1C	none
CCn1c(SCc2nc3sc(C(=O)O)c(C)c3c(=O)[nH]2)nnc1-c1ccc(Cl)cc1	none
Cc1cccc(C(=O)NC(=S)NNC(=O)c2ccccc2Cl)c1	TRPML1 ag 68.0
N#CC1=C(N)N2C(=C(C#N)C1c1ccc(Br)cc1)Nc1ccccc12 (centres undefined)	Vif-APOBEC3F blk inconclusive, PINK1 expr mod inconclusive
COc1cccc2ccc(CC(O)(c3ccccc3)c3ccccc3)nc12	PINK1 expr mod 39.8µM
N#Cc1ccc(CN2CCC3(CC2)CCN(C(=O)c2ccco2)CC3)cc1	none (no result: Vif-APOBEC3F blk, TRPML1 ag, Vif-APOBEC3G blk, TRPML1 inh)
COc1ccc(C(=O)OCCN2C(=O)c3ccccc3C2=O)cc1	PINK1 expr mod 11µM
CCc1ccc(-c2nc3cc(NC(=O)c4ccc(F)cc4)ccc3o2)cc1	none
COc1ccc(CNC(=O)C(CCSC)NS(=O)(=O)c2ccc3c(c2)oc(=O)n3C)cc1 (centres undefined)	none
CCOC(=O)C[n+]1cccc(Br)c1	none (no result: Vif-APOBEC3F blk, TRPML1 inh, PINK1 expr mod)
O=C(COc1ccc(F)cc1Br)Nc1ccccc1N1CCOCC1	TRPML1 ag 70.9
C/C(=N/NC(N)=S)c1ccc(Br)s1	Vif-APOBEC3F blk 11µM
O=c1c(CCc2ccccc2)nc2cnc(N3CCNCC3)nc2n1-c1ccccc1	none (no result: Vif-APOBEC3F blk, TRPML1 ag, Vif-APOBEC3G blk, TRPML1 inh)
O=C(O)C[C@H]1c2cc(C(F)(F)F)ccc2S(=O)(=O)N1C1CCCCC1	none
Cc1ccccc1-n1c(SC(C)C(N)=O)nnc1-c1cccnc1 (centres undefined)	PINK1 expr mod 10µM
CCC(CO)Oc1cc(NC(=O)c2cccc(OC)c2)c2ncn(C(C)C)c2c1 (centres undefined)	none
COc1ccc(OC)c(/C=C2\Cc3ccccc3C2=O)c1	none (no result: Vif-APOBEC3F blk, TRPML1 inh)
COc1cc(/C=C2\SC(=S)N(NC(=O)c3ccccc3OC)C2=O)ccc1O	Vif-APOBEC3F blk 22µM
O=C(NCCOc1ccccc1)c1cccc2c1C(=O)c1ccc(Cl)cc1S2(=O)=O	none
COc1ccc(/C=N/NC(N)=S)cc1OC(=O)c1cccc2ccccc12	none

Screening data: PubChem BioAssay, National Center for Advancing Translational Sciences (NCATS)
